Screens as filed in PubChem BioAssay.
ALDH1A1 block = blocks purified human ALDH1A1 activity; AID 1030; Potency, µM (top dose mostly 75.3 µM), without a hit: at the highest dose activity, negative = inhibition, actives largely listed as inhibitors; hit rate 7.3% among 220,000; Purified ALDH1A1, NADH fluorescence, propionaldehyde substrate;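 also: potency is read from the fitted curve at half-maximal effect; plate controls were no enzyme wells and a reference inhibitor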
Target sequence (P00352 whole entry, looked up): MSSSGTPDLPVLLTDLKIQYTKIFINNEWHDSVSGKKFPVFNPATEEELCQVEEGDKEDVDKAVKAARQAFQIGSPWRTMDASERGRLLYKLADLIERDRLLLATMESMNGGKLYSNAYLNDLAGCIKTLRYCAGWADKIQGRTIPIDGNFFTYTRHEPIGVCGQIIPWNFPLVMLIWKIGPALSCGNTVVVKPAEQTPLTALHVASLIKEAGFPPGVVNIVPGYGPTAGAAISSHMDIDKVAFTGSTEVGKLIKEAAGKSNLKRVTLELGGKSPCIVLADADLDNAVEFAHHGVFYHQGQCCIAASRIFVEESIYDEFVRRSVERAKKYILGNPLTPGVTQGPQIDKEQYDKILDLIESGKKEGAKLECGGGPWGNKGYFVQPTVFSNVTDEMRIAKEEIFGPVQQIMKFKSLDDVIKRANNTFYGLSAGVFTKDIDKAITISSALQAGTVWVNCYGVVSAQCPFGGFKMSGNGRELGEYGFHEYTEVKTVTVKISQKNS
HPGD inh = blocks human HPGD enzyme activity; AID 894; Potency, µM, without a hit: top-dose activity change, negative = inhibition, most hits filed as inhibitors; purified HPGD, NADH fluorescence kinetic, PGE2 substrate; hit rate 4.3% among 150,000; also: potency is read from the fitted curve at half-maximal effect
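NADH formation kinetics: reaction with 30 uM PGE2 and 1 mM NAD+ (final), 20 nM enzyme, Tris-HCl pH 8 with Tween 20, after 15 min compound preincubation at room temperature. Fluorescence change, last versus first of five reads.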
PNC inhibitor = perinucleolar compartment assembly inhibition | activity change (PNC), negative = inhibition, % at 10 µM | PC3M PTB-GFP, PNC prevalence imaging, 16 h; active compounds read low | AID 2417 | hit rate 3.1% among 140,000;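 active = readout at or below -70, meaning at least 70% loss of cells showing the perinucleolar compartment, a nuclear body marking cancer cells; inconclusive = readout between -30 and a set limit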;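 also: plate controls were DMSO wells for no effect and camptothecin positive control wells for full effect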
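Compounds are pinned in duplicate onto adhered PC3M cells stably expressing GFP-tagged PTB and incubated 16 h at 37 C. Cells are then fixed, nuclei stained with Hoechst, and PNC-positive cells counted.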
* hit, by the source's call; ? = inconclusive; nt = no result given; [ ] = another dose, or the depositor's remark. A selection: hits, their analogues and other compounds. The true share with any hit is near 11%. Unless noted, calls follow the shape of the dose curve; as a rule, active = well fitted inhibition curve with a large enough effect (not every such curve was filed as active); inconclusive = small, poorly fitted or top-dose-only effect, or another doubt; inactive = no such curve, though single readings can be large or run the other way. Unless noted, % is scaled to controls: 0 for no effect and ±100 for the full control effect.

SMILES | ALDH1A1 block | HPGD inh | PNC inhibitor
CCN(CC)S(=O)(=O)c1cc(NC(=O)C(CC(C)C)NC(N)=O)ccc1C (stereo not drawn) | 4% | nt | nt
CCN(CC)C(=S)SCC(=O)NC12CC3CC(CC(C3)C1)C2 | 4.5µM* | 14µM* | 5
CCCSc1cc(N2CCCC2)nc(-c2ccccc2)n1 | 16% | -8% | -7
O=C(Cn1cnc2ccccc21)Nc1ccc(F)c(F)c1 | 3% | nt | nt
Cc1cc(NC(=O)CSc2nnc(-c3ccoc3C)n2N)no1 | -5% | -2% | 9
Cc1ccc2nc(SCC(=O)N3CCN(C(=O)c4ccco4)CC3)[nH]c2c1 | ? | -3% | ?
Cc1ccc(S(=O)(=O)/N=C(/NC(=S)Nc2ccccc2)c2ccccc2)cc1 | ? | -26% | -5
O=C(O)c1ccccc1/C=N/Nc1ccc(S(=O)(=O)N2CCCC2)cc1[N+](=O)[O-] | 13µM* | nt | nt
CCOC(=O)c1cc2c(C)[nH]c(C)c2cc(C(=O)OCC)c1=O | 25µM* | nt | nt
COC(=O)c1cc(-c2ccc(Cl)cc2)n[nH]1 | 1% | nt | nt
CCNC(=S)N/N=C/c1ccc(-c2ccccc2)o1 | ? | ? | 79
CC(c1ccccc1)N1C(=O)CC(Sc2ncccc2C(=O)O)C1=O (stereo not drawn) | -7% | 7% | ?
CCN(CC)c1nc(N)c2c(N)n(-c3ccccc3C)c(=S)c(C#N)c2c1C#N | ? | 20µM* | 16
N#CC(c1ccccc1)c1ccc(C(=O)c2ccc(F)cc2)cc1 (stereo not drawn) | 20µM* | ? | 36
CC(=O)Nc1ccc2c(c1)N(C(=O)CN(C)C)c1ccccc1CC2 | -14% | -19% | 19
Cc1ccccc1C(=O)c1c[nH]c(C(=O)NCc2ccco2)c1 | 20µM* | -17% | 25
COC(=O)COc1ccccc1/C=C1/NC(=O)NC1=O | 6% | -10% | -21
COc1cccc([C@@H]2Oc3ccc(OC)cc3C[C@H]2O)c1 | 7% | -10% | nt
COc1cc(/C=C/CN2CCN(Cc3ccc(C)o3)C(CCO)C2)ccc1O (stereo not drawn) | 6% | nt | nt
O=C(O)CCCNC(=O)c1ccc(NC(=O)Cc2ccc(Cl)cc2)cc1 | -3% | nt | nt
O=C(NCC1CCN(S(=O)(=O)c2ccccc2)CC1)Nc1ccccc1 | 28µM* | nt | nt
CC1(C)CC2CC(C)(CN2C(=O)c2ccc([N+](=O)[O-])cc2[N+](=O)[O-])C1 (stereo not drawn) | 7% | nt | nt
O=C1CCCc2ccccc2N1Cc1ccc(F)cc1 | -34% | nt | nt
CCOCCCNC(=O)N[C@H](C(=O)OC)C(C)CC (stereo partly drawn) | -1% | nt | nt
O=c1[nH]c2ccc(S(=O)(=O)N3CCC(Cc4ccccc4)CC3)cc2o1 | 13% | nt | -24
SMILES | ALDH1A1 block | HPGD inh | PNC inhibitor
O=C(CSc1nnnn1Cc1ccccc1)NCCc1ccccc1 | ? | -5% | 44
C=CCCCCCCCCC(=O)O | 2% | -9% | nt
Cc1ccc(C(=O)N/C(=C\c2ccco2)C(=O)NCCCn2ccnc2)cc1C | 25µM* | -28% | 3
Cc1ccsc1/C=N/NC(=O)C1CC(=O)N(c2ccccc2)C1 (stereo not drawn) | 4% | -9% | 36
Fc1ccc(NC(=S)NCc2ccc3c(c2)OCO3)cc1 | 2% | nt | nt
CCn1c(C)nc2cc(C(=O)NNC(=S)Nc3ccccc3Cl)ccc21 | 32µM* | -25% | -7
CCOC(=O)CN1C(=O)CCSc2ccc(Cl)cc21 | 5% | nt | nt
O=[N+]([O-])c1ccc(O)c(NC(=S)Nc2ccccc2)c1 | 22µM* | ? | -1
C=CCCCCCCCC(=O)OC | 18µM* | nt | nt
CN1CCCC(C(=O)C(C#N)c2ccccc2)C1 (stereo not drawn) | -2% | -1% | 6
C=CCOc1c(Cl)cc(CNc2ccc(N(C)C)cc2)cc1OC | 2µM* | ? | ?
CCC(=O)NCCn1c(C)cc2ccccc21 | 4% | -1% | 42
Cc1cc(Cl)c(S(=O)(=O)Nc2cccc(O)c2)cc1OCC(N)=O | -4% | -2% | 3
O=C(CCC(=O)N/N=C/c1cc(Cl)cc(Cl)c1O)NCc1ccccc1 | -4% | nt | nt
CC(C)C(C)NC(=O)COC(=O)c1cccc(C(=O)OCC(=O)NC(C)C(C)C)n1 (stereo not drawn) | -6% | nt | nt
CC(C)(C)c1ccc(S(=O)(=O)NCc2ccc(C(=O)N3CCCC3)cc2)cc1 | 4µM* | ? | 17
COc1cc(/C=C2/S/C(=N/S(=O)(=O)c3ccccc3)NC2=O)c([N+](=O)[O-])cc1OC | -3% | 5µM* | ?
O=C(Nc1nnc(COc2ccc(Cl)cc2)s1)C1CCCO1 (stereo not drawn) | 10µM* | 18µM* | ?
O=C(Nc1ccc(Oc2ccc(NC(=O)C3CCCO3)cc2)cc1)C1CCCO1 (stereo not drawn) | ? | 1.4µM* | 2
Cc1ccc(S(=O)(=O)Oc2ccc(/C=C(/NC(=O)c3ccccc3)C(=O)O)cc2)cc1 | 13µM* | nt | nt
CC(=O)c1cccc(CN2CCN(Cc3ccc(C)cc3)C(CCO)C2)c1 (stereo not drawn) | 9% | nt | nt
COCn1c(-c2ccc(OC)cc2)nc2ccccc21 | ? | -30% | 71
COC(=O)c1cccn(CC(=O)c2ccc(Cl)cc2Cl)c1=O | -6% | nt | nt
CC(=O)NCCc1cc2ccc(C)cc2[nH]c1=O | 2% | -20% | 39
CCOC(=O)/C=C/C(=O)Nc1ccc(S(=O)(=O)Nc2c(C)cc(C)cc2C)cc1 | 13µM* | -5% | 66
SMILES | ALDH1A1 block | HPGD inh | PNC inhibitor
COc1ccc(NC(=O)c2cc(Br)ccc2Cl)c(OC)c1 | 10% | -9% | -3
CCOC(=O)C1=C(C)NC(=O)NC1c1ccc(OCC(=O)Nc2ccccc2)c(OC)c1 (stereo not drawn) | -11% | -19% | 22
O=C(Nc1cccc2nsnc12)c1cccnc1 | ? | -20% | 28
CC(C)=NOCc1ccc(-c2cc(-c3ccccc3)no2)cc1 | 1%[13.5 µM] | nt | nt
O=C(c1ccc(F)cc1)N1CCN(C(=O)c2ccc([N+](=O)[O-])cc2)CC1 | 6% | nt | nt
COc1cc(C2=NOC(C(=O)NCc3ccccn3)C2)cc(OC)c1OC (stereo not drawn) | 4% | -5% | ?
CC1CCCC(NC(=O)COC(=O)c2c[nH]c(=O)[nH]c2=O)C1C (stereo not drawn) | ? | -4% | 6
CCN1C(=O)c2cccc3c(NC(=O)c4ccc(OC)c(OC)c4)ccc1c23 | 4.5µM* | -6% | ?
O=C(CCS(=O)(=O)c1cccc2nsnc12)N1CC(=O)N(CCc2ccccc2)C(=O)C1 | 22µM* | -22% | ?
CCOC(=O)C1(CCc2ccccc2)CCN(C(=O)c2ccoc2)CC1 | 25µM* | nt | nt
N#Cc1cccc(NC(=O)N2CC[C@@]3(CCCN(C(=O)c4ccco4)C3)C2)c1 | ? | -1% | nt
Cc1ccc(CN2C(=O)C3CCCN3c3ccc(C#N)cc32)cc1 (stereo not drawn) | ? | ? | 17
CC(C)c1ccc(CN(C(=O)c2cc3ccccc3oc2=O)C2CCS(=O)(=O)C2)cc1 (stereo not drawn) | ? | -11% | 11
O=C(C1=C[C@@H](C2CC2)C[C@@H](OCc2ccc(CO)cc2)O1)N1CCN(Cc2ccccc2)CC1 | -10% | nt | nt
COc1ccc(C(C)=O)cc1COC(=O)CNC(=O)c1ccc(F)cc1 | ? | ? | -20
COCCSc1nnc(NC(=O)C2CC(=O)N(c3ccc(OC)cc3)C2)s1 (stereo not drawn) | 1% | nt | nt
CC(C)Oc1cccc(C(=O)NC(=S)Nc2ccc(Cl)c(C(=O)O)c2)c1 | ? | -12% | -2
